A selection: hits, their analogues and other compounds. The true share with any hit is near 19%.
IL1B secr inh: inhibitors of inflammasome signaling (IL-1 beta secretion); THP-1 LPS/ATP IL-1B secretion, AlphaLISA, 16 h; hits give low values; activity change, % at 57.5 µM; 360,000 compounds, 4.7% hits; AID 743279; in the data active means activity change below about -50%; inconclusive means mostly about -30% to -49%
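THP-1 cells pretreated 1 hr with compounds (up to 57.5 uM final), then stimulated with LPS (250 ng/mL final) plus ATP (1.25 mM final); secreted IL-1B measured by AlphaLISA after 16 hr, decreased signal indicating inhibition.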
HT1080 IDH1KD tx: toxicity to HT-1080 IDH1 knockdown cells (counter line); 360,000 compounds, 2% hits; HT-1080 IDH1 knockdown viability, ATP luminescence, 48 h; Potency, µM (top dose mostly 46.1 µM), inactives show at the highest dose activity, negative = toxicity, most hits filed as cytotoxic;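 further: potency means the concentration at half of the fitted maximal effect; 0% = DMSO wells and -100% = cell-free medium wells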
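Knockdown cells (IDH1KD HT-1080) received compounds 2 h after plating at 750 cells/well and were kept 48 h at 37 °C in 5% FBS RPMI. A CellTiter-Glo luminescence read gave % activity for curve fitting.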
DT40 TDP1 CPT: growth inhibition of DT40 Tdp1-/-;hTDP1 cells with camptothecin (screen for TDP1 inhibitors); chicken DT40 Tdp1-/-;hTDP1 cells + 20 nM CPT, ATP luminescence, 48 h; Potency, µM (series often up to 46.2 µM), for inactives: at the highest dose activity change, negative = growth inhibition, actives largely listed as inhibitors; 420,000 compounds, 12% hits; AID 686979; further: potency means the concentration at half of the fitted maximal effect; nearly all actives have a fitted effect of over 55% in size
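Chicken DT40 Tdp1-/- cells complemented with human TDP1, 400 cells/well, exposed to compounds plus 20 nM camptothecin for at least 48 h at 37 C; viability read as ATP content by CellTiter-Glo luminescence.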
HT1080NT lethal: kills 2HG-producing HT-1080-NT fibrosarcoma cells. AID 686970. 360,000 compounds, 1.6% hits. HT-1080-NT fibrosarcoma viability, CellTiter-Glo ATP luminescence, 48 h. Potency, µM (highest dose often 46.1 µM), without a hit: at the highest dose activity, negative = less viability, most hits filed as cytotoxic;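 further: NT is the 2HG producing partner of a matched IDH1 knockdown line; potency means the concentration at half of the fitted maximal effect; 0% = DMSO-treated cells and -100% = media-only wells without cells; nearly all actives have a fitted effect of over 55% in size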
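Toxicity toward the 2HG-producing NT line was scored as %Activity, normalised to DMSO and no-cell wells, from CellTiter-Glo luminescence after 48 hours' treatment.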
DT40 TDP1 no CPT: qHTS for Inhibitors of human tyrosyl-DNA phosphodiesterase 1 (TDP1): qHTS in cells in absence of CPT | DT40 Tdp1-/- hTDP1 cells, no CPT, ATP luminescence, 48 h | Potency, µM (titrated, usually from 46.2 µM), for inactives: at the top dose activity change, negative = growth inhibition, usual class: inhibitors | 420,000 compounds, 15% hits; further: potency means the concentration at half of the fitted maximal effect; nearly all actives have a fitted effect of over 55% in size
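Luminescent ATP content (CellTiter-Glo) served as the growth readout. Knockout chicken DT40 cells expressing human TDP1 were exposed to compounds without camptothecin for a minimum 48 hr at 37 °C.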
The depositor's hits bear a star; ? = inconclusive; nt = no result shown; [ ] = another dose, or the depositor's remark. Unless noted, the call rests on the fitted dose curve; in most records, active means well fitted curve in the direction sought with a large enough effect; inconclusive means small, poorly fitted or top-dose-only effect, or another doubt; inactive means no such curve, though single readings can be large; an effect the other way counts as inactive or inconclusive. Unless noted, on the % scale 0 is the no-effect control and ±100 the full control effect.

SMILES	IL1B secr inh	HT1080 IDH1KD tx	DT40 TDP1 CPT	HT1080NT lethal	DT40 TDP1 no CPT
CCCCn1c(=O)[nH]c(=O)c2c1nc(-c1ccc(OC)c(Br)c1)n2CC(C)C	?	23µM*	?	29µM*	?
CC1CCc2c(sc(N)c2C(=O)OC(C)C)C1 (stereo not given)	-11	-6%	?	-20%	?
COc1ccccc1C(=O)N1CCCC(C)(C(=O)NS(=O)(=O)C2CC2)C1 (stereo not given)	2	22%	?	9%	1.6µM*
Cc1ccc2c(=O)c(C(=O)c3ccc(F)cc3)cn(CC(=O)NCc3ccccc3Cl)c2n1	nt	nt	-24%	nt	-7%
CCc1nc2ccc(C(=O)NCCCn3ccnc3)cn2c1N(C)C(=O)COc1ccccc1	18	10%	1%	7%	3%
Cc1cc(O)cc2c1C1CCC3(C)C(O)CCC3C1C=C2 (stereo not given)	-14	18µM*	?	?	21µM*
COC(=O)c1c(NC(=O)COC(=O)CNC(=O)c2cccc(OC(F)F)c2)sc(C)c1C	19	5%	-1%	7%	41%
C[C@H]1CN([C@@H](C)CO)C(=O)Cc2cc(NC(=O)CCC(F)(F)F)ccc2O[C@H]1CN(C)Cc1ccc(-c2ccccc2)cc1	-2	21µM*	?	23µM*	?
Cc1ccc(NC(=O)c2cc(Cl)ccc2[N+](=O)[O-])cc1C	-100*	2%	6%	0%	10%
CCOC(=O)Cn1cc(C(=O)C(C)(C)C)c2ccccc21	0	-2%	?	15%	-15%
COc1ccc(NC(=O)c2cc(C3CCCCN3C(=O)c3cccs3)on2)c(C)c1 (stereo not given)	-7	-1%	21µM*	10%	21µM*
C=C1C(=O)OC2CC1C(OC(C)=O)CC(C)=CCCC(C)=CCC[C@@]2(C)O (stereo not given in full)	nt	nt	2.9µM*	nt	3.3µM*
O=C(COC(=O)CC1CC2CCC1C2)Nc1cccc(S(=O)(=O)NC2=NCCCCC2)c1 (stereo not given)	-6	-3%	?	4%	29µM*
CCCc1cc(C(=O)N2CCCC(Cc3cccc(Cl)c3)(C(=O)OCC)C2)n(C)n1 (stereo not given)	-26	?	18µM*	?	13µM*
COc1cc(-c2c(-c3cc(OC)c(OC)c(OC)c3)noc2C)ccc1F	88	0.33µM*	0.092µM*	0.13µM*	0.0073µM*
C[C@@H]1CN([C@H](C)CO)C(=O)CCCn2nncc2CO[C@H]1CN(C)Cc1ccccc1C(F)(F)F	-9	5%	15µM*	6%	21µM*
Cc1ccc2c(C)nc(Nc3nc(CSc4nnnn4-c4ccccc4)cc(=O)[nH]3)nc2c1	-27	?	5.8µM*	?	6.5µM*
CCOC(=O)C1CN(S(=O)(=O)c2ccc(C)cc2)CCN1S(=O)(=O)c1ccc(C)cc1 (stereo not given)	-11	-2%[9.24 µM]	?	-6%	?
COc1cc2cc3c(N)c(C(=O)NCc4ccco4)sc3nc2cc1OC	-58*	3%[9.24 µM]	23µM*	-8%	15µM*
O=C(Nc1ccc(Oc2ccccc2)cc1)C1CC1	-20	-19%	21µM*	-6%	18µM*
Cc1ccc(NC(=O)C2C3C=CC4(O3)C2C(=O)N(CCCN2CCCCC2)C4C(=O)NC2CCCCC2)cc1C (stereo not given)	-4	-7%	0%	-9%	-1%
COc1ccc(N=C(c2ccccc2)c2c(C)[nH]n(-c3ccccc3)c2=O)c(OC)c1	?	-11%	?	1%	18µM*
Cc1cc2c(cc1S(=O)(=O)Nc1cccc(Cl)c1C)n(C)c(=O)c(=O)n2C	nt	nt	6%	nt	?
COc1cc(OC)c(OC)cc1/C=C/c1nc2ccccc2o1	nt	nt	?	nt	13µM*
CCOC(=O)c1c(-c2ccc(-c3ccccc3)cc2)csc1NC(=O)CNCCN(C)C	-104*	9.2µM*	?	9.2µM*	23µM*
SMILES	IL1B secr inh	HT1080 IDH1KD tx	DT40 TDP1 CPT	HT1080NT lethal	DT40 TDP1 no CPT
Cc1ccc2nc(-c3cccc(Cl)c3)c(Nc3ccc4c(c3)OCO4)n2c1	nt	nt	?	nt	-29%
Cc1ccc(CN2CCc3nc(Nc4ccc5c(c4)OCCO5)ncc3C2)cc1	nt	nt	?	nt	21µM*
OC(c1ccc(F)cc1)c1nc(-c2cnc3ccccc3c2)cs1 (stereo not given)	49	0%	18µM*	-9%	?
COc1cccc(C=NNC(=S)NN=Cc2cccc(OC)c2OC)c1OC	20	3%	4.6µM*	-2%	4.1µM*
CCOc1ccc(C2CC(=O)n3nc(-c4ccc(C)cc4)nc3S2)cc1 (stereo not given)	nt	nt	-3%	nt	-23%
Cc1cccc2nc(CSc3nc4cc([N+](=O)[O-])ccc4s3)cn12	-8	3%	?	0%	?
C=CCn1c(SCC(=O)NCCC2=CCCCC2)nc2ccc(Cl)cc2c1=O	2	2%	23µM*	-2%	?
Cc1ccc(C(=O)c2cc([N+](=O)[O-])ccc2N2CCCCC2)c(C)c1	-9	?	1µM*	?	0.65µM*
CC(C)CNC(=O)c1cn(C2CCN(Cc3nc4ccccc4s3)CC2)nn1	nt	nt	3%	nt	-14%
C[C@@H]1CN([C@@H](C)CO)C(=O)c2cc(C#CC3CCCCC3)cnc2O[C@@H]1CN(C)S(=O)(=O)c1ccc(F)cc1	-53*	-29%	16µM*	-29%	15µM*
CC(=O)Nc1cccc(-c2cn3cccnc3n2)c1	nt	nt	3%	nt	2%
CC(C)OC(=O)CC(=O)c1sc2nc3c(cc2c1N)CN(C)CC3	11	9%	?	15%	?
COc1ccc2[nH]c(=O)c(CN(CCN3CCCC3)C(=O)Nc3ccccc3Cl)cc2c1	-11	-1%	?	-17%	?
O=C(CN(Cc1ccco1)C(=O)c1ccc(Cl)cc1)Nc1c(Cl)cc(Cl)cc1Cl	4	2%	5%	0%	-29%
CC(=O)c1c(C)[nH]c(C(=O)COc2cc(C)cc(C)c2)c1C	-10	?	?	0%	16µM*
COc1ccc(Nc2ncnc3c2cnn3-c2ccccc2)cc1OC	-17	-20%	?	-22%	-11%
CC1CCCN(C(=O)CCNS(=O)(=O)c2ccc3c(c2)c(=O)n(C)c(=O)n3C)C1 (stereo not given)	-18	0%	-1%	2%	14%
O=C1COc2ccc(C(=O)COC(=O)c3ccc([N+](=O)[O-])cc3Cl)cc2N1	8	-4%	-7%	-4%	-4%
CSc1cccc(NC(=S)Nc2cc(C)ccc2C)c1	-12	5%	-28%	-17%	-16%
CC(C)Oc1ccc(CNC(=O)CCC(=O)N2CC(C)Sc3ccccc32)cc1 (stereo not given)	0	-3%	16µM*	19%	?
CCOc1ccc(NC(=O)C2CC(=O)N(c3ccccc3F)C2)cc1 (stereo not given)	-6	0%	3%	14%	-9%
CCN(CC)S(=O)(=O)c1ccc2c(c1)N(CC(=O)Nc1cccnc1Cl)C(=O)CO2	17	-1%	2%	0%	-11%
O=C(O)C1CCCCC1C(=O)NCc1ccccn1 (stereo not given)	0	16%	-10%	4%	-4%
CSc1cccc(NC(=S)N(Cc2ccc(C)cc2)Cc2ccccn2)c1	24	2%	12%	5%	3%
